Columns and labels:
[1] = target: Mast/stem cell growth factor receptor Kit (Homo sapiens) (UniProt P10721); settings: at 1 µM
[2] = system: Mast/stem cell growth factor receptor Kit (Homo sapiens), P10721 [D816V]; settings: at 0.1 µM
[3] = system: Mast/stem cell growth factor receptor Kit (Homo sapiens), P10721 [D816V]; settings: at 1 µM
[4] = system: Mast/stem cell growth factor receptor Kit (Homo sapiens), P10721 [T670I]; settings: at 0.1 µM
[5] = system: Mast/stem cell growth factor receptor Kit (Homo sapiens), P10721 [T670I]; settings: at 1 µM
[6] = system: Mast/stem cell growth factor receptor Kit (Homo sapiens), P10721 [V560G]; settings: at 0.1 µM
Mast/stem cell growth factor receptor Kit (Homo sapiens), P10721 [V560G], sequence (P10721 whole entry V560G): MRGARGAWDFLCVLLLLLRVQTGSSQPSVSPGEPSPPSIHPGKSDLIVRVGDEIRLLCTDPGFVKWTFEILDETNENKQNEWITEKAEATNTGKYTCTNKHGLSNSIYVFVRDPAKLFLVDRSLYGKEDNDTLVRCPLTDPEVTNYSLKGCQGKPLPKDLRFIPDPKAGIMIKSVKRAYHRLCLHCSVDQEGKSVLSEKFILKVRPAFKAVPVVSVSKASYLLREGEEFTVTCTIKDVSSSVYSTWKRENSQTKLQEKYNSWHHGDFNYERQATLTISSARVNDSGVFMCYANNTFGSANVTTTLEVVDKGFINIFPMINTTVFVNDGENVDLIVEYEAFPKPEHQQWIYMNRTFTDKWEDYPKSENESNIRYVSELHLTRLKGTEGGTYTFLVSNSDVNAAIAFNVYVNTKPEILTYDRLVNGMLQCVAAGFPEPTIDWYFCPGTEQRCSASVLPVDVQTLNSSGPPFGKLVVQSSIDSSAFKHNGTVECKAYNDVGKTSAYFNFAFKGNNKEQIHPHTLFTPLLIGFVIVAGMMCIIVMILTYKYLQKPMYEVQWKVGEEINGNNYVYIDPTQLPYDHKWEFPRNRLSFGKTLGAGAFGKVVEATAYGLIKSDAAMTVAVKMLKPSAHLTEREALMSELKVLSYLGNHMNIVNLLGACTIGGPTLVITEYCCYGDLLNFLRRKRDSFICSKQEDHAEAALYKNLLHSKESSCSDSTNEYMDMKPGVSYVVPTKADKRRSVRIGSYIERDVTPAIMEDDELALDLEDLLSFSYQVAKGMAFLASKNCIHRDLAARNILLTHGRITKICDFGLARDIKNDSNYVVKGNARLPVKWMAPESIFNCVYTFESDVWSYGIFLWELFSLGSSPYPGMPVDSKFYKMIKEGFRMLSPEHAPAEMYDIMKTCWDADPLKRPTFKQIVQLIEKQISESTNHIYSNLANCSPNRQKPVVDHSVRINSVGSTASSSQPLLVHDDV

[7] = system: Mast/stem cell growth factor receptor Kit (Homo sapiens), P10721 [V560G]; settings: at 1 µM
[8] = target: Tyrosine-protein kinase Lck (Homo sapiens) (UniProt P06239); settings: at 0.1 µM
Tyrosine-protein kinase Lck (Homo sapiens), sequence (P06239 2-509 limits assumed): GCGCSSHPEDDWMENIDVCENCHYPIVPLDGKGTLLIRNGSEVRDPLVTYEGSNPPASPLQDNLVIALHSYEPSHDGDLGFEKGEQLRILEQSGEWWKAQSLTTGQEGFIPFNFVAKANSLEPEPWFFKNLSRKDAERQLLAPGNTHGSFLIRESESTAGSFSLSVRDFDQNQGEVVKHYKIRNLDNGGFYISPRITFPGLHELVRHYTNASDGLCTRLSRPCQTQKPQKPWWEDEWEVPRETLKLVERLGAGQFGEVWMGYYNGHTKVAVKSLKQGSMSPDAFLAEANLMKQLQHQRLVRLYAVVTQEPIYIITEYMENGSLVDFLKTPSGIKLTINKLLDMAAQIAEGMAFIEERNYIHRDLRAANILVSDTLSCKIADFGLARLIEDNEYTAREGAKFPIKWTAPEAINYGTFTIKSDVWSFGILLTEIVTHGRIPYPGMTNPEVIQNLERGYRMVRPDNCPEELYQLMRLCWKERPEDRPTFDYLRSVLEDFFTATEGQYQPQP

[9] = target: Tyrosine-protein kinase Lck (Homo sapiens) (UniProt P06239); settings: at 1 µM
[10] = target: Leukocyte tyrosine kinase receptor (Homo sapiens) (UniProt P29376); settings: at 0.1 µM
Leukocyte tyrosine kinase receptor (Homo sapiens), sequence (P29376 whole entry): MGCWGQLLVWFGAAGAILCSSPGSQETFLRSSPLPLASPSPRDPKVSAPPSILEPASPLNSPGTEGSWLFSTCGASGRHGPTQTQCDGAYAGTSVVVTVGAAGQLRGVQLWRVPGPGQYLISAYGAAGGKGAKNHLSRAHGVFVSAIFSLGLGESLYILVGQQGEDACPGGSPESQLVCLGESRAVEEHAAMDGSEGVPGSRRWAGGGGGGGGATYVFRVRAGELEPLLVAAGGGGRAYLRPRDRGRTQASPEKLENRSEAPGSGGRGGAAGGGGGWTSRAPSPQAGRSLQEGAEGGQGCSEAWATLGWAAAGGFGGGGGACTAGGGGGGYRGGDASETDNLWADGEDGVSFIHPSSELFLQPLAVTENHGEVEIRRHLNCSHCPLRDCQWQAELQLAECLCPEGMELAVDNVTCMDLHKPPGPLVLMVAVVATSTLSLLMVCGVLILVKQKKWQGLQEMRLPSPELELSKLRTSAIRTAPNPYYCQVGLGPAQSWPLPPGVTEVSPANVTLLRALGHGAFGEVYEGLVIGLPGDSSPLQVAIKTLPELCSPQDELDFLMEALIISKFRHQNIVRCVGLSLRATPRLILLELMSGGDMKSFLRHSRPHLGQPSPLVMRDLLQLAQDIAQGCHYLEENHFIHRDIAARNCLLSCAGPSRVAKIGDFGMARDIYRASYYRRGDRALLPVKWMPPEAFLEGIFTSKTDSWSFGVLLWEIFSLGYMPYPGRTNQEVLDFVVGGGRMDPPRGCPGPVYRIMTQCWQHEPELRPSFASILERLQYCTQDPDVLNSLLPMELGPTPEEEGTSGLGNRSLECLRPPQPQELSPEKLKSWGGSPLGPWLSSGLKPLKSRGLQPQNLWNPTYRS

[11] = target: Leukocyte tyrosine kinase receptor (Homo sapiens) (UniProt P29376); settings: at 1 µM
[12] = target: Tyrosine-protein kinase Lyn (Homo sapiens) (UniProt P07948); settings: at 0.1 µM
Tyrosine-protein kinase Lyn (Homo sapiens), sequence (P07948 2-512 limits assumed): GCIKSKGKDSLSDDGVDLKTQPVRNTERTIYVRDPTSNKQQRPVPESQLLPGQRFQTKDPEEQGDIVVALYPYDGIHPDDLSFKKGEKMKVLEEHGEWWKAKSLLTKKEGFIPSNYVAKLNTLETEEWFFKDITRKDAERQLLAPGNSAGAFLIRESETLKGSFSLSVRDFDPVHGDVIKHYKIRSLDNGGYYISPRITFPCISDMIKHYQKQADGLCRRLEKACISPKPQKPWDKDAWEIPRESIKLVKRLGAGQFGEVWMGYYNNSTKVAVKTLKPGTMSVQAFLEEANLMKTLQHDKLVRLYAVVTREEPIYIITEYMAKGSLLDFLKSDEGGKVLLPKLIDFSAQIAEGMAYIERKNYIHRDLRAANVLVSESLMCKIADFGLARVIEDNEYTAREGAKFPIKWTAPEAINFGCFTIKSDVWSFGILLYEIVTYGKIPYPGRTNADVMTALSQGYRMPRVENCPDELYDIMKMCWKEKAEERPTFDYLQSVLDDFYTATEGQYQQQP

[13] = target: Tyrosine-protein kinase Lyn (Homo sapiens) (UniProt P07948); settings: at 1 µM
[14] = target: Tyrosine-protein kinase Lyn (Homo sapiens) (UniProt P07948); settings: at 0.1 µM; remark: listed apart in the source
[15] = target: Tyrosine-protein kinase Lyn (Homo sapiens) (UniProt P07948); settings: at 1 µM; remark: listed apart in the source
[16] = target: T1, Tyrosine-protein kinase Mer (Homo sapiens) (UniProt Q12866); settings: at 0.1 µM
T1 sequence (whole entry): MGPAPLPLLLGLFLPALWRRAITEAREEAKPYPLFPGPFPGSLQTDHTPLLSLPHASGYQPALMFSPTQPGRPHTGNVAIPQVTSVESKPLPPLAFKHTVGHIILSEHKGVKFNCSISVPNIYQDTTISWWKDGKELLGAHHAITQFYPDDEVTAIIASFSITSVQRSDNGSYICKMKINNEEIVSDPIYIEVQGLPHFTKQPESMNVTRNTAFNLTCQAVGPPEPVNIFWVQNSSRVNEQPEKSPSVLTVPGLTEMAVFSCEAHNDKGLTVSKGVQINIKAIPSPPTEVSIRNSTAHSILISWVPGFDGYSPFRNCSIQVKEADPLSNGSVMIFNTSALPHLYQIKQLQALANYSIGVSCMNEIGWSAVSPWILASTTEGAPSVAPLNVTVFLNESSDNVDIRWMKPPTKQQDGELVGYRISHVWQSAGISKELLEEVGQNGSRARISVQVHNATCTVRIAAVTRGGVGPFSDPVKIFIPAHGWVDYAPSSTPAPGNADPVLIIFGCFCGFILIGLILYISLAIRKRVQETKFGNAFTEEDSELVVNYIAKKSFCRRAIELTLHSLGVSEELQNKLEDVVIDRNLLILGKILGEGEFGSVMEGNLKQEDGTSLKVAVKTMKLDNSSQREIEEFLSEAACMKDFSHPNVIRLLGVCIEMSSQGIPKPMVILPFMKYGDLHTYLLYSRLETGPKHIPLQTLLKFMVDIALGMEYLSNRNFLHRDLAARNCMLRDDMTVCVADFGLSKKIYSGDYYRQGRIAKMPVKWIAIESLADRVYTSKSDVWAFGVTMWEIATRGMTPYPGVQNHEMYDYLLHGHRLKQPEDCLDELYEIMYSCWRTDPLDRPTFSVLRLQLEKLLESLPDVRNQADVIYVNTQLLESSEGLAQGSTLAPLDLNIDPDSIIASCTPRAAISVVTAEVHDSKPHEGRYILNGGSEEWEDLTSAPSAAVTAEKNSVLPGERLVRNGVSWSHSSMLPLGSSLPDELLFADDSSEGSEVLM

[17] = target: T1, Tyrosine-protein kinase Mer (Homo sapiens); settings: at 1 µM
[18] = target: Hepatocyte growth factor receptor (Homo sapiens) (UniProt P08581); settings: at 0.1 µM
Hepatocyte growth factor receptor (Homo sapiens), sequence (P08581 whole entry): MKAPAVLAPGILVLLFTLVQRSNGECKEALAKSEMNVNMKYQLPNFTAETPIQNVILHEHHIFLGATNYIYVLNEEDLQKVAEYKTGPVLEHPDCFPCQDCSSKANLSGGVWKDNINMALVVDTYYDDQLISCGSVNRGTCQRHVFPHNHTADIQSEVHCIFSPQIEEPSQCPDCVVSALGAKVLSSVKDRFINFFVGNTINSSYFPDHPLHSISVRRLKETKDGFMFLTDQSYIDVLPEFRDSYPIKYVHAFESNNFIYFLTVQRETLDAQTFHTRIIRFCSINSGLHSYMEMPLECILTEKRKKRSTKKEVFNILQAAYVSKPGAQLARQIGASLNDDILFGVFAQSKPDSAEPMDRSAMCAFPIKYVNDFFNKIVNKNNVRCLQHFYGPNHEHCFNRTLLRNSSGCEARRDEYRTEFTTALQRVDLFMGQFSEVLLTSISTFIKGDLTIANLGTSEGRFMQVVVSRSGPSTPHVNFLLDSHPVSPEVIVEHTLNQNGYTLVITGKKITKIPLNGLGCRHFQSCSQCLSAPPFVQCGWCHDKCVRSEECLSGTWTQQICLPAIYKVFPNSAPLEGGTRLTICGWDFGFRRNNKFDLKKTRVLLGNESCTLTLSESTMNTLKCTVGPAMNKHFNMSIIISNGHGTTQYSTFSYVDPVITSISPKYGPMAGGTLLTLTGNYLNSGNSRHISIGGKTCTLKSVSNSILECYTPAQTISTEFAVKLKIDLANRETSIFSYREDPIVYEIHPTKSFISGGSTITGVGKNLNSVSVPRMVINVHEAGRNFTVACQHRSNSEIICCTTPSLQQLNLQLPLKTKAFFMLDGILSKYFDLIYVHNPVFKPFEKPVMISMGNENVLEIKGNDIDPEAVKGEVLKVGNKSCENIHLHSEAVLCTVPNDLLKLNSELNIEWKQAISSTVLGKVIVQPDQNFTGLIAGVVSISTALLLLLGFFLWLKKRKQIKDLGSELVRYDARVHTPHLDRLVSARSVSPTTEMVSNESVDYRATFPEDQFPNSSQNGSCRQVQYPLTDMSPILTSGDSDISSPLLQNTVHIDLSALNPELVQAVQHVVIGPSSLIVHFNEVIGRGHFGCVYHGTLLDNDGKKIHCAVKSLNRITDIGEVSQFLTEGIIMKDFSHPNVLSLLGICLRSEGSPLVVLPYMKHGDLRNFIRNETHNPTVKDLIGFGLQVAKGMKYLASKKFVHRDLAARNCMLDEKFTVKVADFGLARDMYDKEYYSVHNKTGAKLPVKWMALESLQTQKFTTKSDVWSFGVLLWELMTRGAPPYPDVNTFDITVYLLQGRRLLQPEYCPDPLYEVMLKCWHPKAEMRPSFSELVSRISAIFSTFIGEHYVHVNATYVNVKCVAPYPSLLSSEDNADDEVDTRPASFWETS

[19] = target: Hepatocyte growth factor receptor (Homo sapiens) (UniProt P08581); settings: at 1 µM
[20] = target: T2, Muscle, skeletal receptor tyrosine-protein kinase (Homo sapiens) (UniProt O15146); settings: at 0.1 µM;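 also: values are mean inhibition of MuSK from the GSK PKIS kinase screening panel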
T2 sequence (whole entry): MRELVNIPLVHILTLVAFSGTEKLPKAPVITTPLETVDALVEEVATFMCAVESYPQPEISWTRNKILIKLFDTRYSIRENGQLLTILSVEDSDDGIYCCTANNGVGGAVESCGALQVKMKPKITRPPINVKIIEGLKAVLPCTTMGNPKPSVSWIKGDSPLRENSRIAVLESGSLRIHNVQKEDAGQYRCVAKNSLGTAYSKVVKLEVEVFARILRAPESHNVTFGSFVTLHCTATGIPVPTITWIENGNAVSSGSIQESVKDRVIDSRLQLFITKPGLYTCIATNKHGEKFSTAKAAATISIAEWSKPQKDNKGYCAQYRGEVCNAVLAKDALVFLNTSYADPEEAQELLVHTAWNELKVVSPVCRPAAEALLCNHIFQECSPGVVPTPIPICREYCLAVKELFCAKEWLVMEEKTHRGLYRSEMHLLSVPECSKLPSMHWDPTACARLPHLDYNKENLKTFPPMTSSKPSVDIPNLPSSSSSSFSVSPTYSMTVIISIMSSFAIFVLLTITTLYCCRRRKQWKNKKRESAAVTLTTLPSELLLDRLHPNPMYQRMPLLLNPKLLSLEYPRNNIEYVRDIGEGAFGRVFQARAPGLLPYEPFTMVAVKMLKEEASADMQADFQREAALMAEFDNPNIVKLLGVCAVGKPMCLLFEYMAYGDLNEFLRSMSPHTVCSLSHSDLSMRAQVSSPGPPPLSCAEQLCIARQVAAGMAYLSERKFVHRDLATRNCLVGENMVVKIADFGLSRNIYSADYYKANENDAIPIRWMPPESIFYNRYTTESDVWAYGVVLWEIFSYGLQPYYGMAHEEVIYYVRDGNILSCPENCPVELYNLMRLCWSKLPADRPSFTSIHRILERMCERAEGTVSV

Mast/stem cell growth factor receptor Kit (Homo sapiens), P10721 [D816V], sequence (P10721 whole entry D816V): as the sequence (P10721 whole entry V560G) above, with G560V, D816V counted along it
Mast/stem cell growth factor receptor Kit (Homo sapiens), P10721 [T670I], sequence (P10721 whole entry T670I): as the sequence (P10721 whole entry V560G) above, with G560V, T670I counted along it
Mast/stem cell growth factor receptor Kit (Homo sapiens), sequence (P10721 whole entry): as the sequence (P10721 whole entry V560G) above, with G560V counted along it

Row | SMILES | inhibition [1] | inhibition [2] | inhibition [3] | inhibition [4] | inhibition [5] | inhibition [6] | inhibition [7] | inhibition [8] | inhibition [9] | inhibition [10] | inhibition [11] | inhibition [12] | inhibition [13] | inhibition [14] | inhibition [15] | inhibition [16] | inhibition [17] | inhibition [18] | inhibition [19] | inhibition [20]
1 | NC(=O)c1cccc(Nc2nccc(Nc3cccc(F)c3)n2)c1 | 82.6% | -0.14% | 2.14% | 0.52% | 7.62% | 2.06% | 32.6% | 2.44% | 15% | 0.75% | 6.92% | 3.6% | 36.1% | 2.42% | 30.6% | 0.08% | 4.99% | 7.98% | 9.64% | 0.8%
2 | CN(C)CCCn1c(-c2nonc2N)nc2cnccc21 | 3.91% | 4.66% | – | 2.49% | 0.58% | -1.36% | -1.19% | 2.27% | 4.6% | 3.86% | 2.08% | 4.87% | 6.51% | 3.03% | 2.22% | 2.17% | 1.41% | 6.53% | 5.18% | -0.43%
3 | FC(F)(F)c1ccc(-c2nn3ncccc3c2-c2ccnc(Nc3ccc4c(c3)OCCO4)n2)cc1 | 41.4% | -0.4% | 4.93% | 0.89% | 6.31% | 9.1% | 21.1% | 6.41% | 42.5% | 1.18% | 3.42% | 6.84% | 37.1% | 4.96% | 30.8% | 7.37% | 8.55% | 5.94% | 12.1% | 7.57%
4 | COc1cccc(-n2ncc3c(N/N=C/c4ccc(S(C)(=O)=O)cc4)ncnc32)c1 | 61.6% | 1.61% | 9.23% | 7.49% | 44.8% | 1.83% | 7.89% | 37.7% | 73.9% | 1.43% | 2.05% | 54.1% | 76.5% | 48.1% | 73.3% | 6.96% | 28.3% | 14.5% | 47.6% | 12.1%
5 | COc1cc2ncnc(Nc3ccc(C)c(O)c3)c2cc1OC | 40.5% | 44% | 88.3% | 3.54% | 2.94% | 5.53% | 35.8% | 25% | 72.2% | 6.58% | 24.8% | 39.7% | 83.9% | 32.6% | 80.8% | 2.64% | 4.97% | 1.61% | 9.16% | 0.51%
6 | Cc1cc(Cl)cc2c1NC(=O)C2=NNc1ccc(S(N)(=O)=O)cc1 | 12.9% | 4.18% | -3.52% | 2.4% | 3.29% | 2.2% | 7.35% | 1.9% | 1.89% | 2.82% | 2.25% | 3.74% | 4.11% | 2.32% | 4.84% | 0.38% | 0.48% | -0.26% | 5.08% | 2.21%
7 | COC(=O)c1cncc(/C=C/c2c(C)cc(O)cc2C)c1 | 83.5% | 4.37% | 7.02% | 2.73% | 0.94% | 4.65% | 41.8% | 5.78% | 30.5% | 3.77% | 4.87% | 12.3% | 46.2% | 7.81% | 41.9% | 0.09% | 2.53% | 1.79% | 11.5% | 2.48%
8 | c1ccc(Nc2ncc(-c3ccccc3)o2)cc1 | 88.1% | 1.88% | 3.71% | 4.48% | 40% | 1.47% | 50.4% | 3.52% | 10.9% | 6.86% | 6.52% | 5.9% | 9.62% | 4.91% | 7.76% | 2.15% | 2.41% | 3.87% | 6.02% | 3.65%
9 | CCS(=O)(=O)c1ccc(OC)c(Nc2ncc(-c3cccc(OC)c3)o2)c1 | 97% | 0.77% | 7.53% | 10.8% | 67.6% | 3.11% | 38.3% | 11.7% | 47.6% | 1.67% | 3.16% | 20.2% | 68.2% | 15.9% | 63.6% | 2.42% | 7.73% | -0.79% | 2.24% | 4.87%
10 | Cc1ccc(Nc2ccnc(Nc3cccc(C(N)=O)c3)n2)cc1O | 42.7% | 14.9% | 54.3% | 2.19% | 5.43% | 3.09% | 21.1% | 29.2% | 72.2% | 4.36% | 15.9% | 61.2% | 90.5% | 56.5% | 88.8% | 1.3% | 11.7% | 5.11% | 6.87% | 5.89%
11 | Cc1ccc(C(=O)NC2CC2)cc1-c1ccc2[nH]ncc2c1 | 9.73% | -2.2% | -3.32% | -2.37% | -3.32% | 1.39% | 6.83% | -0.97% | 1.92% | -2.04% | -2.27% | -2.45% | -0.16% | -2.22% | -0.48% | -1.71% | 1.57% | -0.6% | -1.74% | 0.78%
12 | ON=C1CCc2cc(-c3nc(C4CCNCC4)[nH]c3-c3ccncc3)ccc21 | -4.25% | 2.66% | 5.8% | -0.79% | -1.23% | -2.31% | -1.75% | 0.93% | 6.86% | 1.01% | 1.88% | 0.17% | 2.43% | -0.33% | 0.99% | -0.13% | 2.76% | 0.32% | 4.34% | -1.09%
13 | Cc1ccc(O)cc1Nc1ccnc2ccc(S(C)(=O)=O)cc12 | 48.2% | 38.2% | 84.5% | 4.38% | 8% | 8.1% | 53.7% | 86.3% | 97.1% | 4.66% | 10.2% | 93.2% | 96.7% | 91.9% | 96.2% | 3.15% | 4.83% | 5.51% | -0.38% | 2.4%
14 | O=C(Nc1ccc(Oc2ccc3[nH]c(NC(=O)c4ccco4)nc3c2)cc1)Nc1cc(C(F)(F)F)ccc1F | 92.1% | -0.77% | -1.72% | 12.6% | 79.5% | 25.1% | 72.9% | 1% | 38.8% | 0.05% | 5.81% | 14% | 65.7% | 9.31% | 60.5% | 0.43% | 14.1% | 3.13% | 42.9% | 49.9%
15 | [O-][S+]1CCN(Cc2ccc(-c3ccc4ncnc(Nc5ccc(OCc6ccccc6)c(Cl)c5)c4c3)o2)CC1 | 0.65% | -2.21% | -2.37% | 4.79% | 4.66% | -1.31% | -1.84% | 1.46% | 5.8% | 2.41% | 7.75% | 1.18% | 6.07% | -1.3% | 3.42% | 7.08% | 48.2% | 3.11% | 5.04% | 1.43%
16 | CS(=O)(=O)Nc1cccc(-c2ccc3c(NC(=O)C4CC4)n[nH]c3c2)c1 | -3.67% | 1.45% | 0.35% | -1.01% | -2.29% | 0.19% | 0.6% | 1.99% | 6.14% | 1.68% | 1.06% | 1.17% | 1.49% | 0.4% | -0.21% | 1.36% | 1.01% | 5.25% | 1.91% | 0.75%
17 | COc1cccc(-n2nc(C)c3c(N/N=C(\C)c4ccncc4)ncnc32)c1 | 2.68% | -0.3% | -0.84% | -1.32% | 0.13% | 2.07% | 0.19% | 0.65% | 2.98% | 1.52% | 1.76% | 1.67% | 2.24% | 2.02% | 1.38% | 1.59% | -0.09% | -1.53% | -2.4% | 0.43%
